Screening data from PubChem BioAssay.
Hits are enriched below; roughly 19% of the tested compounds scored in any of these assays.
AMA1-RON2 inh = inhibitors of Plasmodium falciparum AMA1-RON2 interaction; AlphaScreen AMA1-biotinylated RON2 peptide binding; Potency, µM (doses to about 58.2 µM), most hits filed as inhibitors; 0.2% of 360,000 active; AID 720542; also: nearly all actives have a fitted effect of over 45% in size
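AMA1 (3D7) with his tag at 25 nM final met compounds first, then biotinylated RON2 peptide at 25 nM; detection used donor plus acceptor beads, 10 µg/mL apiece, read by AlphaScreen after 30 min at room temperature.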
CHX counter = counter-screen for Shiga toxin inhibitors: cycloheximide protein synthesis inhibition. cell reporter, cycloheximide protein synthesis inhibition counterscreen. max response, %. 12% of 300,000 active. AID 2314; in the data active = max response mostly above about 13%, no sharp cut-off; inactive = mostly below about 14%; also: read at 38.3 µM for the half of the compounds with a filed dose
Pf growth 48h = inhibits P. falciparum growth in the first generation, 48 h. P. falciparum luciferase growth in erythrocytes, 48 h. 5.9% of 310,000 active. AID 504832. Potency, µM (doses to about 28.7 µM), actives largely listed as inhibitors
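Erythrocytes infected with P. falciparum carrying an integrated firefly luciferase reporter (2% hematocrit, 0.1% parasitemia final) were exposed to compounds in RPMI 1640 with 0.5% Albumax at 37 C, 5% CO2. Growth inhibition was scored as reduced luminescence.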
Pf growth 96h = P. falciparum growth inhibition at 96 hour, primary screen for plastid delayed-death inhibitors. P. falciparum luciferase reporter growth, 96 h. Potency, µM (highest dose often 28.7 µM), hits mostly inhibitors. 6.9% of 320,000 active
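Readout is luminescence from an integrated firefly luciferase in P. falciparum. Red cells, 2% hematocrit and 0.05% parasitemia final, were cultured with compound through two parasite generations (96 hours) at 37 C, 5% CO2.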
Shiga toxin inh = inhibitors of Shiga toxin in Vero cells; Vero cells, Shiga toxin protein synthesis inhibition reporter; inhibition, % at 38.7 µM; 9.2% of 290,000 active; AID 2315; in the data active = inhibition mostly above about 28%, no sharp cut-off; inactive = mostly below about 43%
SARS PLpro yeast = SARS-CoV PLP inhibition in yeast; S. cerevisiae expressing SARS-CoV PLpro, growth rescue; Potency, µM (doses to about 32.9 µM), hits mostly activators; 0.19% of 330,000 active; AID 485353; calls by dose curve; also: nearly all actives have a fitted effect of over 55% in size
A number is an active result; 0 = inactive; ? = inconclusive; - = no result shown; [ ] = dose if it differs, or a comment. Unless noted, calls follow the shape of the dose curve; as a rule, active = well fitted curve in the direction sought with a large enough effect; inconclusive = small, poorly fitted or top-dose-only effect, or another doubt; inactive = no such curve, though single readings can be large; an effect the other way counts as inactive or inconclusive.

SMILES | AMA1-RON2 inh | CHX counter | Pf growth 48h | Pf growth 96h | Shiga toxin inh | SARS PLpro yeast
Cc1ccc(NC(=O)c2ccc(OC(=O)COc3ccc(Cl)cc3C)cc2)cc1 | 0 | 46 | 0 | 0 | 0 | 0
O=C1c2ccccc2C(=O)N1CCn1c(=O)oc2ccccc21 | 0 | 31 | 0 | 0 | 41 | 0
CC1=C(C(=O)OCc2ccccc2)C(c2ccccc2)NC(=O)N1CCCCCC(=O)O (stereo not drawn) | 0 | 0 | 0 | ? | 0 | 0
CCOC(=O)CSc1nc(C(C)C)nc2ccccc12 | 0 | 0 | 0 | 13.1µM | 0 | 0
C#CCOCCOCCOCCNc1nc(N2CCN(C(=O)CCCCCCCCCCNC(=O)[C@H](CO)n3cc(CCCSC)nn3)CC2)nc(N2CCN(C(=O)CCCCCCCCCCNC(=O)[C@H](CO)n3cc(CCCSC)nn3)CC2)n1 | 0 | - | 0.294µM | 0.104µM | - | 0
Cc1cc(C)c2nc(NC(=O)c3ccc(OCC4CCCO4)cc3)sc2c1 (stereo not drawn) | 0 | 31 | 0 | ? | 65 | 0
CC(=O)Nc1cc(OC(C)=O)c2nonc2c1OC(C)=O | 0 | 0 | 10.4µM | 0 | 0 | 0
CC(C)(C)S(=O)(=O)Cc1nc(-c2ccc(Cl)c(Cl)c2)cs1 | 0 | 30 | ? | 0 | 65 | 0
COc1cccc(Nc2nc(-c3cccnc3)cs2)c1 | 0 | 53 | 0 | 0 | 57 | 0
CSc1ccc(C(=O)NC2CCSc3ccccc32)cc1 (stereo not drawn) | 0 | 11 | 0 | ? | 0 | 0
O=C(NNc1ccc(C2CCCCC2)cc1)C(O)(c1ccccc1)c1cccs1 (stereo not drawn) | 0 | 16 | ? | 0 | 0 | 0
Cc1ccc(-c2csc(N3CCN(c4cc5c(cc4Cl)nc(-c4ccncc4)n5CCN4CCCCC4)CC3)n2)cc1 | 0 | 0 | ? | 3.3µM | 0 | 0
CC(C)(C)OC(=O)COc1ccc(/C=N/NC(=O)CN2CCCCC2)cc1 | 0 | 44.9 | 0 | 0 | 88.1 | 0
CC(=O)Nc1ccc(Oc2cnccn2)cc1 | 0 | 0 | 0 | 0 | 0 | 0
O=C(COC(=O)/C=C/c1cccc(C(F)(F)F)c1)NC(=O)NCc1ccco1 | 0 | - | - | - | - | 0
CN(C)CCNS(=O)(=O)c1ccc(N2CCc3ccccc32)c([N+](=O)[O-])c1 | ? | 0 | ? | ? | 0 | 0
CCCC(=O)NC(=S)Nc1cccc(NC(=O)c2ccc(Cl)cc2Cl)c1 | 0 | 0 | 0 | 0 | 0 | 0
COc1ccc(NC(C)=O)cc1NC(=O)CCn1c(=O)sc2ccccc21 | 0 | 0 | 0 | 0 | 0 | 0
Cc1ccc2nc(CSc3nc(C)cc(C)c3C#N)[nH]c2c1 | 0 | 46 | 0 | 0 | 0 | 0
Cc1cccc(C)c1OC(=O)Cc1ccccc1 | 0 | 0 | 0 | 0 | 0 | 0
COCc1cc(C)nc(SCc2ccc(Cl)cc2)c1C#N | 0 | 0 | ? | 0 | 0 | 0
O=C(c1ccco1)N1N=C(c2ccccc2)CC1c1ccc2nccnc2c1 (stereo not drawn) | 0 | 16 | ? | 7.4µM | 0 | 0
CCCCN(CCCC)CCNC(=O)c1cn(CC)c2ccc(S(=O)(=O)N3CCc4ccccc4C3)cc2c1=O | 0 | 0 | ? | 0 | 0 | 0
CC(C)(C)NC(=S)N1CCC(C(=O)c2ccc(Cl)cc2)CC1 | 0 | 0 | 0 | 3.3µM | - | 0
CCOC(=O)[C@]12CCCC=C1N(Cc1ccco1)C(=O)[C@H](CC(=O)NCc1cccc3ccccc13)C2 | 0 | - | - | - | - | -
SMILES | AMA1-RON2 inh | CHX counter | Pf growth 48h | Pf growth 96h | Shiga toxin inh | SARS PLpro yeast
CN(Cc1ccco1)C(=O)CN1C(=O)NC2(CCCCC2)C1=O | 0 | - | 0 | 0 | - | 0
COc1ccc(C(=O)NC2CCSc3ccccc32)cc1 (stereo not drawn) | 0 | 19 | 0 | 0 | 35 | 0
Cc1ccccc1CNC(=O)C(=O)NCC1OCCCN1S(=O)(=O)c1cccs1 (stereo not drawn) | 0 | 0 | ? | ? | 0 | 0
O=C(COC(=O)C1CCC1)Nc1ccc(OC(F)F)cc1 | 0 | 0 | 0 | 0 | 0 | 0
Cc1cc(C)c2nc(N3CCCC(C(=O)NCCCN4CCOCC4)C3)sc2c1 (stereo not drawn) | 0 | 0 | 0 | - | 0 | 0
COc1cc(/C=N\NC(=O)CN2CCOCC2)ccc1OCC(=O)Nc1ccc(C)c(C)c1 | 0 | 14.2 | ? | 9.28µM | 35.0 | 0
COc1ccccc1NC1=Nc2cccc3cccc1c23 | ? | 14 | 0 | 0 | 0 | 0
O=C(NC(=S)Nc1ccc(CN2CCCCC2)cc1)c1cc2ccccc2o1 | 0 | 14.2 | ? | 0 | 0 | 0
Cc1cnn(C(=S)NCCc2ccccc2)c1 | 0 | 34.5 | 0 | - | 77.4 | 0
N#C/C(=C(\O)c1cc(Cl)sc1Cl)c1nc2ccccc2[nH]1 | 0 | 0 | 0 | 0 | 0 | 0
O=C1CCCN1CCC1CCN(C2CC(=O)N(c3ccc(Cl)cc3)C2=O)CC1 (stereo not drawn) | 0 | 0 | 0 | 0 | 0 | -
Nc1cccnc1Oc1ccc(F)cc1 | 0 | 14 | 0 | 0 | 0 | 0
O=C(CCl)N=c1sccn1Cc1ccccc1Cl | 0 | 0 | 0.262µM | 0.738µM | 0 | 0
CCC(=O)Nc1ccc(Cl)c(NC(=S)NC(=O)COc2ccc(Cl)cc2)c1 | 0[2.32 µM] | 0 | 0 | 1.9µM | 0 | 0
C=CCN1C(=O)c2ccc(C(=O)N(CC)CC(=O)Nc3c(F)cccc3F)cc2C1=O | 0 | - | ? | 0 | - | 0
COC(CNC(=O)[C@H](Cc1ccccc1)N1Cc2ccccc2C1=O)OC | 0 | 0 | 0[0.00184 µM] | 0 | 0 | 0
O=C(CSc1n[nH]c(-c2ccccc2)n1)c1ccccc1 | 0 | 52 | 0 | 0 | 71 | 0
COc1ccc(-c2nnc3cccc(Cl)n23)c(OC)c1 | 0 | 10.4 | 0 | 0 | 43.1 | 0
Cc1ccc(NC(=O)C2CCN(S(=O)(=O)c3ccc4c(c3)CCCC(=O)N4)CC2)c(Br)c1 | 0 | 0 | 0 | 0 | 0 | 0
CC(C)OC(=O)c1c(NC(=O)Cn2cnc([N+](=O)[O-])n2)sc2c1CCCC2 | 0 | 0 | ? | 7.4µM | 0 | 0
CC(C)(C)c1ccc(C(=O)N2CCCC2)s1 | 0 | 26.3 | 0 | 0 | 51.3 | 0
COC(=O)CCC(=O)Nc1ccc(N=Nc2ccccc2)cc1 | 0 | 39 | 0 | 0 | 64 | 0
COCCn1c(Cc2cccn2C)nnc1SCC(=O)NCc1ccc2c(c1)OCO2 | 0 | 0 | 0 | ? | 0 | 0
CCOC(=O)C1(Cc2ccccc2C)CCCN(C(=O)c2sccc2C)C1 (stereo not drawn) | 0 | 29 | ? | ? | 0 | 0
Cc1cc(=O)n(C)c(=O)n1CCCCCCOc1cccc([N+](=O)[O-])c1 | 0 | 0 | 0 | 4.1µM | 0 | 0
CC(=O)c1sc(N/N=C/c2cccc([N+](=O)[O-])c2)nc1C | 0 | 0 | 0 | 0 | 0 | 0
O=C(CCN1C(=O)C2C3CCC(C3)C2C1=O)OCC(=O)c1cccc([N+](=O)[O-])c1 (stereo not drawn) | 0 | 0 | 0 | 0 | 0 | 0
Cc1ccc(C)c(C(C)NC(=O)c2ccc(Br)o2)c1 (stereo not drawn) | 0 | 0 | 0 | ? | 0 | 0
Cc1ccc(NC(=S)NCCc2ccccc2)c(C)c1 | 0 | 16.8 | ? | 0 | 0 | 0
